This passage reports Potency results from PubChem BioAssay (NCATS).

Results filed as inconclusive are left out. Entries that show only a call come without a potency. Calls of active or inactive are those of the source. Calls come from the whole dose curve; as a rule, active = well fitted cell-killing curve with a large enough effect; inconclusive = small, poorly fitted or top-dose-only effect; inactive = flat fitted curve, though single readings scatter.
Potency is the fitted concentration of half-maximal effect.

The test is described as follows: Cell Viability - LYMP2-015 (AID 971). Note: nearly all actives have a fitted effect of over 55% in size. To be noted: LYMP2-015 lymphoblastoid cell viability; series mostly up to 92.2 µM. An excerpt: NIH Chemical Genomics Center [NCGC]
NIH Molecular Libraries Screening Centers Network [MLSCN]
National Institutes of Environmental Health Sciences [NIEHS]
National Toxicology Program [NTP]
We have developed a 1536-well cell-based assay for quantitative high throughput screening (qHTS) against a number of cell lines to determine in vitro cytotoxicity of small molecules. This particular assay uses a human lymphoblastoid cell line (LYMP2-015) purchased from Coriell Institute for Medical Research.
NCGC Assay Protocol Summary:
The CellTiter-Glo luminescent cell viability assay (Promega) is a homogeneous method to measure the number of viable cells in culture. The end point readout of this assay is based on quantitation of intracellular ATP, an indicator of metabolic activity, using the luciferase reaction. Luciferase catalyzes the oxidation of beetle Luciferin to oxyluciferin and light in the presence of ATP. The luminescent signal is proportional to amount of ATP present.
Using the CellTiter-Glo luminescent cell viability assay, the amount of cellular ATP was measured in the lymphoblastoid cell line with complete culture medium following compound treatment for 24 hours. The assay was performed in opaque white Kalypsys 1536-well plates. In the screen, tetraoctylammonium bromide was used as positive control. Library compounds were measured for their ability to cause acute toxicity in the cell line, as reflected by a decrease in intracellular ATP levels, in a concentration-dependent manner. […] AC50 values were determined from concentration-response data modeled with the standard Hill equation.
qHTS protocol for CellTiter Glo lymphoblastoid cellular assay
[Step] [Parameter] [Value] [Description]
1. Reagent; 5 uL; 2500 lymphoblastoid cells/well
2. Time; 5 hr; 37 C incubation
4. Controls; 23 nL; Tetraoctylammonium bromide 6.4pM to 92 uM
5. Time; 24 hr; 37 C incubation
6. Reagent; 5 uL; CellTiter Glo reagent
7. Time; 30 min; Room Temperature
8. Detection; Luminescence; Viewlux plate reader
Keywords: cell viability, cytotoxicity, lymphoblastoid cell line, luminescence, NTPHTS, NTPHTS_NCGC, NIEHS, DSSTox, MLSMR, MLSCN, NIH Roadmap, qHTS, NCGC
Take `CC(=O)Oc1ccc(C(c2ccc(OC(C)=O)cc2)c2ccccn2)cc1`: the Potency entry was “inactive”.
In the case of `CC/C(=C(/CC)c1ccc(O)cc1)c1ccc(O)cc1` it was “inactive”.
In the case of `Nc1ccc(C(=O)O)cc1` it was “inactive”.
For the molecule `C[C@]12CC[C@@H]3c4ccc(O)cc4CC[C@H]3[C@@H]1CC[C@@H]2O`, the Potency entry was “inactive”.
For the molecule `COC1=CC(=O)C[C@@H](C)[C@]12Oc1c(Cl)c(OC)cc(OC)c1C2=O`, the Potency result was “inactive”.
In the case of `CC(=O)O[C@]1(C(C)=O)CC[C@H]2[C@@H]3C[C@H](C)C4=CC(=O)CC[C@]4(C)[C@H]3CC[C@@]21C` it was 39.8 µM (active); in that of `Oc1ccc(O)cc1`, 50.1 µM (active).
As for `CN(C)/N=N/c1nc[nH]c1C(N)=O`, the Potency entry was “inactive”.
In the case of `O=C(O)CCCCC(=O)O` it was “inactive”.
For `CC(C)(C)CC(C)(C)c1ccc(OCCOCC[N+](C)(C)Cc2ccccc2)cc1` the value was 25.1 µM (active); for `CCCCCCc1ccc(O)cc1O`, “inactive”.
In the case of `C=C(CC)C(=O)c1ccc(OCC(=O)O)c(Cl)c1Cl` it was 50.1 µM (active); in that of `O=c1ccc2ccccc2o1`, “inactive”; in that of `NC(=NCCCCCCN=C(N)/N=C(\N)Nc1ccc(Cl)cc1)/N=C(\N)Nc1ccc(Cl)cc1`, 39.8 µM (active).
`CC(O)C(=O)O` (stereo not drawn): the Potency result is “inactive”.
For `C=CCc1ccc(O)c(OC)c1` the value was “inactive”; for `O=C1OC(c2ccc(O)cc2)(c2ccc(O)cc2)c2ccccc21`, “inactive”.
With `COc1cccc2c1C(=O)c1c(O)c3c(c(O)c1C2=O)C[C@@](O)(C(=O)CO)C[C@@H]3O[C@H]1C[C@H](N)[C@H](O)[C@H](C)O1`, the Potency is 0.158 µM (active).
